Measured values from PubChem BioAssay (EPA / NIEHS).
Inconclusive results are not listed. Activity calls are given as the source filed them. Rule for the calls, unless noted: active = hit-call score of the fitted dose curve at least 0.9, where 1 is the maximum; inactive = score below 0.9.

Legend:
[1] = CCTE_Shafer_MEA_acute_spike_number: CCTE's Neural Acute Assay for Total Number of Spikes, Shafer Lab (AID 2284008);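 for AC50: curve fitted for decrease in spike count so AC50 reflects inhibitors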
Summary of the method: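 Read-out is the total spike count over 40 min, expressed as percent change from each well's own pre-treatment baseline and fitted in the loss direction against DMSO. Rat cortical neurons were exposed at 0.03-40 uM on DIV 13 or 15.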

[2] = CCTE_Shafer_MEA_acute_firing_rate_mean: CCTE's Neural Acute Assay for Mean Firing Rate, Shafer Lab (AID 2284009);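 note: analyzed for loss of signal so actives lower firing rate relative to DMSO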
Summary of the method: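 Spontaneous spiking of primary rat cortical networks, DIV 13/15, 37 C. Compound 0.03-40 uM, n ≥3 wells; 40 min baseline vs 40 min treated. Endpoint fitted in loss-of-signal direction against DMSO.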

[3] = CCTE_Shafer_MEA_acute_burst_number: CCTE's Neural Acute Assay for Single-Electrode Bursts, Shafer Lab (AID 2284013)
Summary of the method: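 Burst totals were derived with adaptive spike detection (8x rms threshold) on filtered signals from rat cortical cultures; change relative to pre-treatment baseline after 40-min compound exposure (0.03-40 uM) was fitted in the negative direction against DMSO.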

[4] = CCTE_Shafer_MEA_acute_burst_duration_mean: CCTE's Neural Acute Assay for Mean Burst Duration, Shafer Lab (AID 2284014);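 note: hits are decreases in mean burst duration relative to DMSO controls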
Summary of the method: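 Acute exposure of mature rat cortical networks (DIV 13 or 15) grown on microelectrode arrays to 0.03-40 uM compound. Mean burst duration compared with the 40-min pre-dose baseline over a 40-min post-dose recording at 37 C.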

[5] = CCTE_Shafer_MEA_acute_per_burst_spike_number_mean: CCTE's Neural Acute Assay for Average Number of Spikes Per Burst, Shafer Lab (AID 2284015);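 note: hits are decreases in mean spikes per burst versus baseline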
Summary of the method: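 Rat primary cortical neurons on 48-well MEAs (DIV 13 or 15) were treated with 0.03-40 uM compound at 37 C. Mean spikes per burst over 40 min were recorded before and after exposure and expressed as percent change from baseline, relative to DMSO.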

[6] = CCTE_Shafer_MEA_acute_interburst_interval_mean: CCTE's Neural Acute Assay for Mean Interburst Interval, Shafer Lab (AID 2284016);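 note: percent change of mean interburst interval versus each well's own pre-dose baseline; curves fitted for decrease in interburst interval relative to DMSO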
Summary of the method: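 Rat primary cortical neurons on 48-well MEAs at DIV 13 or 15 were exposed acutely to 0.03-40 uM. Spikes detected at 8x rms noise, 37 C. Mean interburst interval from 40 min recordings expressed as percent change from 40 min pre-treatment baseline.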

[7] = CCTE_Shafer_MEA_acute_burst_percentage_mean: CCTE's Neural Acute Assay for Percentage of Spikes in a Burst, Shafer Lab (AID 2284017);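 for AC50: curve fitted for loss of signal so potency reflects decreased burst percentage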
Summary of the method: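 Primary rat cortical neurons on 48-well MEA plates, treated on DIV 13 or 15 at 0.03-40 uM. Spikes detected at 8x rms noise at 37C; percent change from 40-min baseline to 40-min post-dose recording, fitted versus DMSO.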

[8] = CCTE_Shafer_MEA_acute_burst_percentage_std: CCTE's Neural Acute Assay for Standard Deviation of Burst Percentage, Shafer Lab (AID 2284018);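 note: fitted in the negative direction so actives lower burst percentage SD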
Summary of the method: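 Primary rat cortical neurons on 16-electrode MEA wells were recorded 40 min at baseline (DIV 13 or 15), then 40 min after compound (0.03-40 uM), at 37 C. Well value is SD across electrodes of spikes-in-bursts/total spikes; endpoint is percent change, DMSO-referenced.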

[9] = CCTE_Shafer_MEA_acute_per_network_burst_spike_number_mean: CCTE's Neural Acute Assay for Average Number of Spikes in a Network Burst, Shafer Lab (AID 2284019)
Summary of the method: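 Acute exposure of rat primary cortical networks (DIV 13/15) on MEAs; adaptive spike detection at 8x rms noise, 37 C. Percent change in spikes per network burst after 40 min with compound (0.03-40 uM), negative direction vs DMSO.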

[10] = CCTE_Shafer_MEA_acute_per_network_burst_spike_number_std: CCTE's Neural Acute Assay for Standard Deviation of Number of Spikes in a Network Burst, Shafer Lab (AID 2284020);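 note: fitted for decrease in spike-number SD versus DMSO so actives lower it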
Summary of the method: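 Acute MEA exposure, rat cortical neurons, 0.03-40 uM. Per-well % change versus own baseline; DMSO as negative control.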

[11] = read-out: Monokine induced gamma interferon (MIG), CXCL9 (gene 4283); assay: BSK_KF3CT_MIG: BioMAP Diversity Plus: KF3CT Assay for Monokine induced gamma interferon (MIG) Biomarker Activity (AID 2284248); settings: primary human keratinocytes with fibroblasts
Summary of the method: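 KF3CT system: keratinocyte/fibroblast co-culture, 24 h post-dose, MIG by ELISA; activity vs DMSO, positive fitting direction.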

[12] = read-out: Plasminogen activator inhibitor-1 (PAI1), SERPINE1 (gene 5054); assay: BSK_KF3CT_PAI1: BioMAP Diversity Plus: KF3CT Assay for Plasminogen activator inhibitor-1 (PAI1) Biomarker Activity (AID 2284252); settings: primary human keratinocytes with fibroblasts
Summary of the method: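 In this co-culture of primary human keratinocytes and foreskin fibroblasts, PAI-1 was measured by ELISA at 24 h and fitted upward from DMSO.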

[13] = read-out: Interleukin-8 (IL8), CXCL8 (gene 3576); assay: BSK_KF3CT_IL8: BioMAP Diversity Plus: KF3CT Assay for Interleukin-8 (IL8) Biomarker Activity (AID 2284254); settings: primary human keratinocytes with fibroblasts
Summary of the method: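 Chemicals were added to co-cultured human keratinocytes and foreskin fibroblasts, incubated 24 h, then IL-8 was quantified by ELISA. Cytotoxicity was tracked by sulforhodamine B total-protein staining in parallel cultures.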

[14] = read-out: Interferon-inducible T-cell alpha chemoattractant (ITAC), CXCL11 (gene 6373); assay: BSK_BE3C_ITAC: BioMAP Diversity Plus: BE3C Assay for Interferon-inducible T-cell alpha chemoattractant (ITAC) Biomarker Activity (AID 2284279); settings: primary human bronchial epithelial cells
Summary of the method: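 ELISA for I-TAC in primary human bronchial epithelial cultures 24 h post-treatment, fitted relative to DMSO baseline in positive direction. Cytotoxicity checked in parallel cultures by sulforhodamine B protein staining.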

[15] = read-out: Interleukin-8 (IL8), CXCL8 (gene 3576); assay: BSK_BE3C_IL8: BioMAP Diversity Plus: BE3C Assay for Interleukin-8 (IL8) Biomarker Activity (AID 2284280); settings: primary human bronchial epithelial cells
Summary of the method: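 Measured at 24 h after treatment, IL-8 from human primary bronchial epithelial cells is determined by ELISA, and the response is modelled as increasing relative to DMSO negative control.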

[16] = read-out: Plasminogen activator inhibitor-1 (PAI1), SERPINE1 (gene 5054); assay: BSK_CASM3C_PAI1: BioMAP Diversity Plus: CASM3C Assay for Plasminogen activator inhibitor-1 (PAI1) Biomarker Activity (AID 2284284); settings: primary human coronary artery smooth muscle cells;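 note: PAI-1 protein level measured by ELISA 24 h after dosing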
[17] = ATG_ISRE_CIS: Attagene CIS-FACTORIAL HepG2 Assay for human Interferon Regulatory Factor 1 (IRF1) binding to an Interferon-Stimulated Response Element (ISRE) (AID 2282948); settings: HepG2 ISRE cis-reporter (Attagene), mRNA transcription readout; actives raise or lower the signal
Summary of the method: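 Multiplexed mRNA reporter readout in human liver HepG2 cells: cis-element-driven reporters transfected, compound added for 24 h, transcripts amplified, fluorescently labelled and sized by capillary electrophoresis; curve fitting bidirectional against DMSO.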

[18] = ATG_PBREM_CIS: Attagene CIS-FACTORIAL HepG2 Assay for human Phenobarbital-responsive Enhancer Module (PBREM) (AID 2282955); settings: HepG2 PBREM cis-reporter, Attagene multiplexed transcription; actives raise or lower the signal
Summary of the method: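 HepG2, transient MRTU transfection, 24 h dosing; RNA → oligo(dT) RT → PCR → 6-FAM extension → HpaI → CE. Bidirectional fit vs DMSO.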

[19] = ATG_M_06_TRANS: Attagene TRANS-FACTORIAL HepG2 Assay for M06 Transcription Factor (Internal Marker) (AID 2282983; active = hit-call score of the fitted dose curve at least 0.9, where 1 is the maximum;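 note: reporter transcript level by RT-PCR then capillary electrophoresis fluorescence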); settings: HepG2 Attagene TRANS M06 internal marker reporter
Summary of the method: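 Background control endpoint: reporter mRNA from transiently transfected HepG2 after 24 h dosing, detected by RT-PCR with capillary electrophoresis fluorescence. Analysed for gain versus DMSO.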

[20] = molecular target: human Thyroid Receptor alpha (THRa1), THRA (gene 7067) (UniProt P10827); assay: ATG_THRa1_TRANS: Attagene TRANS-FACTORIAL HepG2 Assay for human Thyroid Receptor alpha (THRa1) (AID 2283014; active = hit-call score of the fitted dose curve at least 0.9, where 1 is the maximum)
Chain of human Thyroid Receptor alpha (THRa1), THRA (gene 7067) (P10827 whole entry, looked up, the tested form may be a part): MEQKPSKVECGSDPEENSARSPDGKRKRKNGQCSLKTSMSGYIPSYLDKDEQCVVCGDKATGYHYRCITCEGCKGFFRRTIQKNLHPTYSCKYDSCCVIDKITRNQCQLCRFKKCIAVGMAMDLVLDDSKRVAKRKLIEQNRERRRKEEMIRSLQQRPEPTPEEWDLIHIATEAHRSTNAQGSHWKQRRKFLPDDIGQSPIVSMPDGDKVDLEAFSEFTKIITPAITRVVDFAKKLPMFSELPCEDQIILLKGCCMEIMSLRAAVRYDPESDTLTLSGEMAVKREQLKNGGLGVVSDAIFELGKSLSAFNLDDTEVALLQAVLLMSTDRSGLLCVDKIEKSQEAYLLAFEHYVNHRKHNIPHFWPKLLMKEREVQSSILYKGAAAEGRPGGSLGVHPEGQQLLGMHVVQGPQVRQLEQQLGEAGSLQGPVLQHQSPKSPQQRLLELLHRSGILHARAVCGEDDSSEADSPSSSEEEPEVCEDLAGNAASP
Summary of the method: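 Reporter transcript induction, read by capillary electrophoresis of 6-FAM-labelled RT-PCR products, reflects activity of a transfected THRa1-Gal4 fusion in HepG2 liver cells. Cells were dosed for 24 h; activity was fitted in the positive direction against DMSO.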

Measured: AC50

C1CN(CCOCCN2CCOCC2)CCO1
not listed: [17] | [18] | [19] | [20]
inactive: all other assays above

Oc1ccc(Oc2ccccc2)cc1
inactive: [17] | [18] | [19] | [20]

CCC[Si](OC(C)=O)(OC(C)=O)OC(C)=O
active: [1] 72.1 nM | [2] 72.1 nM | [3] 55.4 nM
not listed: [17] | [18] | [19] | [20]
inactive: all other assays above

CC(C)C1OCCN1CCOC(=O)NCCCCCCNC(=O)OCCN1CCOC1C(C)C (stereo unspecified)
active: [1] 16.3 nM | [2] 16.3 nM
not listed: [17] | [18] | [19] | [20]
inactive: all other assays above

COc1ccccc1Oc1c(NS(=O)(=O)c2ccc(C(C)(C)C)cc2)nc(-c2ncccn2)nc1OCCO
active: [6] 5330 nM
not listed: [17] | [18] | [19] | [20]
inactive: all other assays above

CCO[Si](OCC)(OCC)c1ccccc1
inactive: [17] | [19] | [20]

CC(C)(C)NC(=O)[C@@H]1CN(Cc2cccnc2)CCN1C[C@@H](O)C[C@@H](Cc1ccccc1)C(=O)N[C@H]1c2ccccc2C[C@H]1O
inactive: [18] | [20]

O=C(O)Cc1c[nH]c2ccccc12
inactive: [18] | [20]

CC[N+](CC)(CC(=O)Nc1c(C)cccc1C)Cc1ccccc1 (tested in a mixture with another compound)
active: [1] 256 nM | [2] 694 nM | [7] 2130 nM
not listed: [18] | [20]
inactive: all other assays above

C=C(C)C(=O)OCC1CCCO1 (stereo unspecified)
inactive: [18] | [19] | [20]

CNCCC(Oc1ccc(C(F)(F)F)cc1)c1ccccc1 (stereo unspecified)
active: [1] 877 nM | [2] 877 nM | [3] 693 nM | [7] 7590 nM | [8] 5910 nM
inactive: [4] | [5] | [6] | [9] | [10]
